Most compounds without a hit are left out; they make up all but 7.9% or so of the library.
SW480 rereplic: inducers of DNA re-replication in SW480 colon cancer cells | SW480 DNA re-replication, Hoechst DNA content imaging, 48 h | Potency, µM (doses to about 46.1 µM), without a hit: at the highest dose re-replication activation, usual class: activators | hit rate 1.8% among 340,000; note: % of control where 0% means no effect; nearly all actives have a fitted effect of over 55% in size
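DNA re-replication was detected as more nuclei of elevated Hoechst intensity after 48 hr exposure to compound (23 nL pinned per well of 250 cells).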
HT1080 IDH1KD tx: HT-1080 IDH1 knockdown cell toxicity (counter line) | HT-1080 IDH1 knockdown viability, ATP luminescence, 48 h | Potency, µM (top dose mostly 46.1 µM), for the others: at the top dose activity, negative = toxicity, most hits filed as cytotoxic | hit rate 2% among 360,000;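 note: 0% = DMSO wells and -100% = cell-free medium wells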
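Knockdown cells (IDH1KD HT-1080) received compounds 2 h after plating at 750 cells/well and were kept 48 h at 37 °C in 5% FBS RPMI. A CellTiter-Glo luminescence read gave % activity for curve fitting.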
KB-V1 MDR tox: kills drug-selected multidrug resistant KB-V1 cells. Potency, µM (top dose mostly 46.1 µM), most hits filed as cytotoxic. AID 1347076. hit rate 3.4% among 400,000. KB-V1 MDR cells viability, CellTiter-Glo, 72 h; note: % is set by controls: 0 for no effect and ±100 for the full control effect; nearly all actives have a fitted effect of over 60% in size
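Luminescent ATP read-out (CellTiter-Glo, 10 min) measures survival of drug-selected KB-V1 MDR cells after 72 h, 37 degrees C compound exposure. Medium: phenol-red-free DMEM, 10% FBS. Values from fitted concentration-response curves.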
HT1080-NT tox: kills 2HG-producing HT-1080-NT fibrosarcoma cells. HT-1080-NT fibrosarcoma viability, CellTiter-Glo ATP luminescence, 48 h. Potency, µM (top dose mostly 46.1 µM), for the others: top-dose activity, negative = less viability, most hits filed as cytotoxic. hit rate 1.6% among 360,000;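 note: NT is the 2HG producing partner of a matched IDH1 knockdown line; 0% = DMSO-treated cells and -100% = media-only wells without cells; nearly all actives have a fitted effect of over 55% in size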
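Fibrosarcoma NT cells, 750 per well in 5% FBS RPMI, were exposed to compound for 48 hours. Viability: CellTiter-Glo luminescence.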
MCF10A rereplic: induces DNA re-replication in MCF 10a normal breast cells. AID 624296. MCF 10A DNA re-replication, Hoechst nuclear intensity, 48 h. hit rate 2.9% among 350,000. Potency, µM (top dose mostly 46.1 µM), inactives show at the top dose activity, positive = re-replication, hits mostly activators; note: % of control where 0% means no effect; nearly all actives have a fitted effect of over 50% in size
KB-3-1 cytotox: KB-3-1 parental cell cytotoxicity; AID 1347075; Potency, µM (highest dose often 46.1 µM), usual class: cytotoxic; KB-3-1 viability, CellTiter-Glo ATP luminescence, 72 h; hit rate 1.4% among 400,000; note: % is set by controls: 0 for no effect and ±100 for the full control effect; nearly all actives have a fitted effect of over 60% in size
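KB-3-1 cells, DMEM (no phenol red) + 10% FBS; compound by pin transfer, 72 h, 37 °C. Readout: CellTiter-Glo luminescence after 10 min. Data normalized, curve-fitted.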
The depositor's hits bear a star; i = inactive; ? = inconclusive; nt = no result given; [ ] = dose if it differs, or a comment. Calls come from the whole dose curve; as a rule, active = well fitted curve in the direction sought with a large enough effect; inconclusive = small, poorly fitted or top-dose-only effect, or another doubt; inactive = no such curve, though single readings can be large; an effect the other way counts as inactive or inconclusive. Potency is the fitted concentration of half-maximal effect.

SMILES | SW480 rereplic | HT1080 IDH1KD tx | KB-V1 MDR tox | HT1080-NT tox | MCF10A rereplic | KB-3-1 cytotox
COc1cccc2c1Oc1ncccc1N(C(=O)CCC(=O)NCc1ccc(F)cc1)C2 | -1.3% | 2.5% | i | -2.3% | -5.4% | i
Nc1nc(CSc2ncn[nH]2)nc(Nc2ccc(F)cc2)n1 | -0.4% | -1.2% | i | 3.1% | 10.3% | i
CC1(C)C(=O)Nc2ccccc2N1C(=O)Cn1ncc(Cl)c(Cl)c1=O | 9.2µM* | -25.2% | i | -10.2% | ? | ?
CCOc1ccc(NC(=S)NN2CCN(C)CC2)cc1 | -4.0% | 18.6% | i | 14.1% | -11.7% | i
COc1cccc(C(=O)c2cn(CC(=O)NCc3ccco3)c3nc(C)ccc3c2=O)c1 | 1.9% | -3.1% | ? | -3.0% | 0.7% | i
CCOc1ccc(C(=O)Nc2cc(C)ccn2)cc1 | -107.5% | 11.6µM* | 13µM* | ? | ? | ?
CCOc1ccc(CCNC(=O)CN2CCN(Cc3ccc(F)cc3Cl)C2=O)cc1OCC | nt | nt | i | nt | nt | i
CC(=O)c1c(C)nn(CC(O)COc2ccc3ccccc3c2)c1C (centres undefined) | -3.0% | -10.8% | 7.31µM* | 0.3% | 3.0% | i
Cc1ccc(C(=O)N/N=C/c2ccc(-c3cccc(Cl)c3)o2)cn1 | ? | ? | ? | 25.9µM* | ? | ?
CC1Cc2ccccc2N1C(=O)c1ccc(N2CCCCC2)c([N+](=O)[O-])c1 (centres undefined) | 21.9% | 3.2% | 13µM* | 6.4% | 12.0% | i
COc1ccc(S(=O)(=O)N2CCCC(C(=O)Nc3cccnc3)C2)cc1Cl (centres undefined) | -1.6%[9.22 µM] | ? | ? | 0.7% | ? | 16.4µM*
COCCNc1nc(SCC(=O)N2CCN(c3ccccc3)CC2)nc2ccccc12 | -1.1% | -18.4% | 9.2µM* | 1.1% | -4.5% | i
Cc1cc(O)ccc1N/C=C(\C#N)c1nc2ccccc2o1 | ? | -8.0% | i | 1.3% | 18.4µM* | i
Cc1ccc(NC(=O)c2ccc(-n3cccn3)c([N+](=O)[O-])c2)cc1 | -11.0% | -1.0% | 23.1µM* | -4.2% | 0.6% | i
COc1ccc(Nc2nc(OC)nc(OC)n2)cc1 | 0.9% | 3.4% | i | 18.0% | -4.0% | i
O=C1C=C(NCc2ccc(Cl)cc2)CCC1 | -31.4% | -0.1% | i | -8.5% | 5.4% | i
CCOc1ccc(S(=O)(=O)Nc2cc(S(=O)(=O)N(CC)CC)ccc2N2CCCC2)cc1 | ? | -5.3% | 2.59µM* | -3.7% | -55.0% | ?
COc1cccc(C(C)(O)c2nc(-c3cc(F)cc(F)c3)cs2)c1 (centres undefined) | nt | ? | i | 23.1µM* | nt | i
COc1cccc(NC(=O)CSCn2nnc3c(=O)[nH]c(Cc4ccc(F)cc4)nc32)c1 | nt | nt | i | nt | nt | i
CCC(CO)Oc1cc(NCc2cc(C)cc(C)c2)c2ncn(C(C)C)c2c1 (centres undefined) | 12.5% | -5.0% | i | -3.2% | 1.5% | ?
Cc1cc(Cl)ccc1OCC(=O)N1CC(C)CC(C)C1 (centres undefined) | 4.4% | -18.9% | ? | 1.0% | 2.8% | i
CC1(C)CC(N2CCCCC2)=CC(=[N+]2CCCCC2)C1 | -9.0% | ? | i | 4.11µM* | 24.3% | 5.8µM*
COc1ccccc1-c1c(C)c(C)nc(N)c1C#N | -10.5% | -1.2% | i | 2.4% | -1.8% | i
Cc1cc(/C=C(\C#N)C(=O)NCC2CCCO2)c(C)n1-c1ccc(Cl)cc1 (centres undefined) | -13.5% | ? | 4.11µM* | -11.2% | 3.3% | i
CC(C)n1c(C(=O)OCC(=O)NCc2ccc3c(c2)OCO3)cc2occc21 | 16.3% | 7.1% | i | 12.5% | 1.8% | i
CCOc1ccc2c(ccc(/C=C/c3cc(C)c4cccnc4c3O)[n+]2C)c1 | ? | 23.1µM* | ? | ? | 5.9% | ?
CC(C)C(C)NC(=O)COc1ccc(Sc2ccc(OCC(=O)NC(C)C(C)C)cc2)cc1 (centres undefined) | 4.1% | 8.8% | 2.91µM* | -0.5% | 14.6% | ?
